Our source for the outcome and AC50 values is PubChem BioAssay (EPA / NIEHS).

Activity calls are given as the source filed them. Rule for the calls: active = hit-call score of the fitted dose curve at least 0.9, where 1 is the maximum; inactive = score below 0.9.

Read-out in the first assay: Interferon-gamma inducible Protein 10 (IP10), CXCL10 (gene 3627)
Kind of assay: BSK_BE3C_IP10: BioMAP Diversity Plus: BE3C Assay for Interferon-gamma inducible Protein 10 (IP10) Biomarker Activity (AID 2283034). To be noted: primary human bronchial epithelial cells; actives raise or lower the signal. In short, it runs like this: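 BE3C cells (human bronchial epithelial, primary); 24 h exposure; ELISA for IP-10; DMSO-referenced bidirectional fit.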
With `Cc1cc(=O)[nH]c(=S)[nH]1`, the result was inactive.

As to `CCCCc1ccc2c(n1)[C@@H](c1ccc(OC)cc1C[C@H](C)C(=O)O)[C@H](C(=O)O)[C@H]2c1ccc2c(c1)OCO2`, the result was inactive.

Regarding `FC(F)(F)C(F)(F)C(F)(F)C(F)(F)C(F)(F)C(F)(F)CCI`, the outcome was inactive.

As to `C=CCOC(=O)c1ccccc1C(=O)OCC=C`, the result was inactive.

On to `O=[N+]([O-])C(CO)(CO)CO`, for which the outcome was inactive.

Turning to `Oc1ccc2ccccc2c1N=Nc1ccccc1`, the outcome was inactive.

`O=C(N[C@@H](Cc1ccccc1)[C@@H](O)C(=O)N1C[C@@H](O)[C@@H](O)C1)c1cc2cc(Cl)ccc2[nH]1`: the result was inactive.

For `CCCCCCCCCCCCCCCC`, the result was inactive.

Consider `CCCCCCCCCCC`, for which the outcome was inactive.

Read-out in another assay: Monokine induced gamma interferon (MIG), CXCL9 (gene 4283)
Put plainly: BSK_BE3C_MIG: BioMAP Diversity Plus: BE3C Assay for Monokine induced gamma interferon (MIG) Biomarker Activity (AID 2283035).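 For outcome: MIG protein measured by ELISA in BE3C cultures after 24 h of dosing.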 Particulars: primary human bronchial epithelial cells; actives raise or lower the signal. In short, it runs like this:
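Dose cells (human primary bronchial epithelial), incubate 24 h, quantify MIG by ELISA, then fit concentration–response in both directions relative to DMSO control.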
Turning to `COCCOC[C@H](CC1(C(=O)NC2CCC(C(=O)O)CC2)CCCC1)C(=O)Oc1ccc2c(c1)CCC2` (stereo not given in full), the result was inactive.

On to `COc1cc(-c2nc(NC(=O)c3cc4cc(C)cc(C)c4n3CC(=O)O)sc2CCC2CCCCC2)c(OC)cc1Cl`, for which the concentration at half-maximal activity (AC50) was 1.56 µM (active).

As for `NCC1(Cc2noc(=O)[nH]2)CCCCC1`, the outcome was inactive.

Turning to `CCCCC(CC)COC(=O)CC(C(=O)OCC(CC)CCCC)S(=O)(=O)O` (stereo not given), the AC50 is 8.91 µM (active).

On to `CCOC(=O)CCC(=O)OCC`, for which the result was inactive.

Consider `Nc1ccc(S(=O)(=O)c2ccc(N)cc2)cc1`, for which the result was inactive.

For `CC(C)c1ccc(C(=O)N=C(N)N)cc1S(C)(=O)=O`, the outcome was inactive.

Regarding `CCCCCCOCCO`, the outcome was inactive.

As to `CC(CO)OC(C)CO` (stereo not given) (tested in a mixture with another compound), the outcome was inactive.

Take `COc1cc(C=O)ccc1O`: the outcome was inactive.

With `c1cc(-c2ccncc2)ccn1`, the result was inactive.

In general, AC50 refers to the concentration at which the activity in the assay is half-maximal.
